Source: PubChem (National Center for Advancing Translational Sciences (NCATS))
An excerpt weighted towards active compounds, which were near 2.2% of everything screened.
CCT chaperon mod – High-Throughput Screening for Modulators of Cytosolic Chaperonin Activity. purified chaperonin ATPase assay, HTRF ADP detection, 30 min. activity change, % (no concentration beside the values), hits read low. 360,000 tested, 0.3% active; in the data active means activity change below about -30%; further: on the % scale 0 is the no-effect control and ±100 the full control effect
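Enzyme 40 or 20 nM (batch-dependent) in Tris pH 7.4/KCl/MgCl2/DTT; cpd 76 uM single point; ATP 10 uM; 30 min 37 °C; Transcreener ADP HTRF detection, 30 min RT; ratio 665/615.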
GLP1R cytotox – qHTS of GLP-1 Receptor Inverse Agonists: Cytotox Screen; HEK293 cAMP-luciferase reporter cells, luminescence, 24 h; Potency, µM (top dose mostly 38.3 µM), inactives show top-dose activity change, negative = inhibition, most hits filed as inhibitors; 410,000 tested, 0.13% active; AID 624418, 2012;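 further: loss of luciferase light is scored as toxicity; potency means the concentration at half of the fitted maximal effect; on the % scale 0 is the no-effect control and ±100 the full control effect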
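Compound-treated cells are incubated 24 hr at 37 deg C under 5% CO2 after a 12 hour attachment period, then luciferase detection reagent is added and luminescence is measured following 12 min at room temperature; lowered signal indicates toxicity.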
GLP1R ag – qHTS of GLP-1 Receptor Agonists; Potency, µM (doses to about 45.6 µM), for inactives: at the highest dose activation, usual class: activators; Glucagon-like peptide 1 receptor (Homo sapiens), P43220; 380,000 tested, 0.007% active; AID 624172, 2012; HEK293 GLP-1R CRE-luciferase, luminescence, 4-6 h; cells express a hypersensitive GLP-1R form; further: potency means the concentration at half of the fitted maximal effect; % of control where 0% means no effect
Target sequence (P43220 whole entry, looked up): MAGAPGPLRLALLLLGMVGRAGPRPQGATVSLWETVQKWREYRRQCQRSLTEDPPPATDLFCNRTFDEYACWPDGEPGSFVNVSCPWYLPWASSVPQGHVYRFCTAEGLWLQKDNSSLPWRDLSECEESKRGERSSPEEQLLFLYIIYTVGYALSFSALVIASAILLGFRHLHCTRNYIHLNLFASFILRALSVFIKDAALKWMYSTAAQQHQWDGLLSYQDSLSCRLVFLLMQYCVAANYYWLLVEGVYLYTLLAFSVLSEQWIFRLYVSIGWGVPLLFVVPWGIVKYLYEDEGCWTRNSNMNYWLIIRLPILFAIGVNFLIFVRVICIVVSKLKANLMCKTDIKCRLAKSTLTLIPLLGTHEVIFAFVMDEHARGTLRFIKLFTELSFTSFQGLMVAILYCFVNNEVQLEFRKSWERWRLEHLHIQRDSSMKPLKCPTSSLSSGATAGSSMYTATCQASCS
MmCpn inh – Inhibitors of TCP-1 ring complex (TRiC) of Methanococcus maripaludis (MmCpn): qHTS. Chaperonin Mm-Cpn (Methanococcus maripaludis). purified Mm-Cpn ATPase, ADP Transcreener TR-FRET. Potency, µM (top dose mostly 76.9 µM), for inactives: at the highest dose activity, negative = inhibition, usual class: inhibitors. 330,000 tested, 0.031% active; further: potency means the concentration at half of the fitted maximal effect; on the % scale 0 is the no-effect control and ±100 the full control effect; nearly all actives have a fitted effect of over 80% in size
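ATP (10 uM final) was added to archaeal chaperonin (25 nM final) after 10 min exposure to test compound at 37°C; after 30 min further incubation, ADP was detected by competitive TR-FRET.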
uPA surface inh – qHTS for Inhibitors of Cell Surface uPA Generation; cell surface uPA generation assay, qHTS; AID 540303, 2011; 330,000 tested, 0.31% active; Potency, µM (doses to about 38.3 µM), for the others: top-dose activity change, negative = inhibition, hits mostly inhibitors; active means well fitted inhibition curve with a large enough effect; inconclusive means small, poorly fitted or top-dose-only effect; inactive means no such curve, though single readings can be large or run the other way; tested in mouse RAW 264.7 cells; further: potency means the concentration at half of the fitted maximal effect; on the % scale 0 is the no-effect control and ±100 the full control effect; nearly all actives have a fitted effect of over 55% in size
GLP-1R inv ag – qHTS of GLP-1 Receptor Inverse Agonists (Inhibition Mode); Glucagon-like peptide 1 receptor (Homo sapiens), P43220; HEK293 GLP-1R CRE-luciferase, luminescence, 24 h; GLP-1R form is constitutively active; Potency, µM (doses to about 38.3 µM), for inactives: at the top dose activity change, negative = inhibition, hits mostly inhibitors; 410,000 tested, 1.6% active; AID 624417, 2012; further: potency means the concentration at half of the fitted maximal effect; on the % scale 0 is the no-effect control and ±100 the full control effect; nearly all actives have a fitted effect of over 55% in size
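Seeding at 200 cells/uL, 12 h culture, 24 hr compound treatment, then luciferase reagent and a luminescence read; cells are HEK293 stably expressing a constitutively active GLP-1R plus cAMP-responsive luciferase.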
Numbers without * were called inactive; ? = inconclusive; . = no result shown. Unless noted, the call rests on the fitted dose curve; in most records, active means well fitted curve in the direction sought with a large enough effect; inconclusive means small, poorly fitted or top-dose-only effect, or another doubt; inactive means no such curve, though single readings can be large; an effect the other way counts as inactive or inconclusive.

SMILES	CCT chaperon mod	GLP1R cytotox	GLP1R ag	MmCpn inh	uPA surface inh	GLP-1R inv ag
O=[N+]([O-])c1ccc(C=NN2CCCCCC2)cc1	-2	8%	4%	.	5%	11µM*
O=C(C[C@H]1C[C@H](C(=O)N2CCOCC2)[C@@]2(CCC3CCCC3)c3[nH]c4ccc(Cl)cc4c3CCN2C1=O)NCCCn1ccnc1	1	-4%	-3%	-2%	13µM*	?
Fc1ccccc1C1c2cccn2CCN1C(=S)Nc1cccc(Br)c1 (stereo not drawn)	-2	-1%	-1%	-6%	-1%	-8%
O=C1CCCCC1Sc1nnc(-c2ccc3c(c2)OCO3)o1 (stereo not drawn)	-3	-7%	-5%	-2%	-11%	3.2µM*
Cc1nc2nc(C)c(CCC(=O)N3CCN(c4ccccn4)CC3)c(C)n2n1	0	17%	11%	1%	.	-9%
O=C(CC1C[C@H](C(=O)N2CCCCC2)[C@@]2(CCc3ccccc3)c3[nH]c4ccccc4c3CCN2C1=O)NCCC1=CCCCC1 (stereo partly drawn)	2	5%	2%	-1%	7%	0%
CCCN(C(=O)COc1cc(=O)n(CC)c2ccccc12)c1ccc(C(C)C)cc1	.	3%	.	.	.	?
FC(F)(F)c1cccc(N2CCN(C(=S)NC3CCCC3)CC2)c1	-1	?	-2%	-1%	-5%	7.9µM*
Cc1onc(-c2ccccc2Cl)c1C(=O)NCc1nc(-c2ccc(C(F)(F)F)cc2)no1	-1	16%	14%	1%	0%	10µM*
O=C(NC1CC(=O)N(c2ccc(Cl)cc2)C1)c1ccc(S(=O)(=O)N2CCCC2)cc1 (stereo not drawn)	.	0%	.	.	.	8%
Cc1cc(/C=C2/SC(=S)N(c3cccc(C(F)(F)F)c3)C2=O)c(C)n1-c1cccnc1	-2	-18%	6%	.	-6%	5µM*
COc1ccc(CCNC(=O)C2(c3cccs3)CCOCC2)cc1OC	.	-1%	.	.	.	-6%
CCCCCCCCN1[C@@H](CC(=O)OCC)c2ccc(C(F)(F)F)cc2S1(=O)=O	-1	-21%	-4%	.	21%	10µM*
Cc1cc(Cl)ccc1NC(=O)CN1C(=O)C(=O)c2ccccc21	.	1%	.	.	.	-8%
CCNC(=O)Cc1c(OC)ccc2cc(Br)ccc12	-1	-8%	-5%	?	-16%	-18%
CCN(C(=O)CSc1nc2n[nH]c(C)c2c(=N)n1-c1cccc(OC)c1)c1cccc(C)c1	.	-19%	.	.	.	?
O=C(CN1CCN(Cc2ccccc2)CC1)Nc1ccccc1-c1ccccc1	-5	-20%	15%	-3%	7%	2µM*
Cc1c(C(=O)N(Cc2cccc(Br)c2)C2CCS(=O)(=O)C2)oc2ccc(F)cc12 (stereo not drawn)	-1	-12%	-3%	-1%	3%	22µM*
CCN(CC)C(=O)Cn1c(=O)n(Cc2ccc(C(=O)NCc3ccccc3Cl)cc2)c(=O)c2ccccc21	.	5%	0%	.	.	8%
CCCCN(CCCC)/C(N)=N/c1nc(C)cc(C)n1	0	?	3%	-2%	-11%	4µM*
O=C(Nc1cccc(NC(=O)c2cc([N+](=O)[O-])ccc2Cl)n1)c1cc([N+](=O)[O-])ccc1Cl	0	?	18%	.	8.9µM*	4µM*
C=C(C)COc1ccc(-c2ncncc2-c2ccccc2OC)c(O)c1	2	7%	29%	2%	2%	?
Cc1ccc(C(=O)CCS(=O)(=O)c2ccc(F)cc2)cc1	2	?	-3%	1%	11µM*	?
COc1ccc(C)cc1NC(=O)N1CCN(S(=O)(=O)c2ccc3c(ccn3C)c2)CC1	.	-3%	-1%	.	.	2%
CN(CC(=O)NCc1ccccc1)CC(=O)Nc1ccc(Cl)c(C(F)(F)F)c1	-11	-2%	4%	-1%	-3%	?
SMILES	CCT chaperon mod	GLP1R cytotox	GLP1R ag	MmCpn inh	uPA surface inh	GLP-1R inv ag
Cc1nn(CCC(=O)Nc2ccc(Cl)cc2)c(C)c1S(=O)(=O)N1CCCCC1	.	-1%	.	.	.	?
COCCN(C(=O)CSc1nc2ccc(Cl)cc2[nH]1)c1c(N)n(Cc2ccccc2)c(=O)[nH]c1=O	-3	-5%	-3%	-9%	12%	-4%
Cc1ccc(Cl)cc1NCc1nnc2n1CCCCC2	.	-2%	6%	.	.	-24%
Fc1ccc(-c2nnc(NC3=NCCCCC3)o2)cc1	4	0%	-60%	-8%	-10%	1µM*
COc1cccc(CN(Cc2ccco2)C(c2ccc(F)cc2)c2nnnn2C(C)(C)C)c1 (stereo not drawn)	2	3%	-28%	2%	0%	10µM*
CCCCOc1ccccc1Cn1c(=O)oc2ccccc21	-1	-9%	-9%	2%	18%	5.6µM*
CCCCNC(=O)Cn1c(=O)cc(C)c2c(C)nn(-c3cccc(Cl)c3C)c21	.	2%	.	.	.	-8%
Nc1nc2ccccc2n1C(=O)c1ccc(F)cc1	0	17%	-2%	2%	-14%	?
Cc1ccc(-n2cc(-c3ccccc3)c3c(N4CCOCC4)ncnc32)cc1	0	-17%	7%	2%	0%	3.5µM*
CCCCCCSc1nnc(-c2cnn(-c3ccccc3)c2-n2cccc2)n1C	-2	?	-3%	1%	7%	4.5µM*
C=CCOC(=O)C(C#N)c1nc2ccccc2nc1N1CCN(c2ccccc2OCC)CC1 (stereo not drawn)	-1	3%	-1%	-13%	12%	?
CC(=O)O[C@H]1C[C@@H]2CC[C@@H]3[C@H](CC[C@]4(C)[C@H](OC(C)=O)[C@@H](N5CC[N+](C)(C)CC5)C[C@@H]34)[C@@]2(C)C[C@@H]1N1CC[N+](C)(C)CC1	.	.	-3%	.	.	.
CCOc1ccc(S(=O)(=O)N2CCCCC2)c2ccccc12	-1	1%	0%	0%	4%	10µM*
COc1ccccc1NS(=O)(=O)c1cccc(C(=O)N2CCN(C/C=C/c3ccccc3)CC2)c1	1	-15%	-5%	-3%	12%	?
C=CCNC(=S)NN=C1CCCCCCC1	-1	?	14%	-3%	-3%	3.5µM*
COc1cccc(Cc2nc3ccccc3nc2SCC(=O)N2CCCCC2C)c1 (stereo not drawn)	.	-1%	-5%	.	.	?
CC(C)c1nc2ccc(C(=O)Nc3ccccc3F)cc2o1	.	-4%	.	.	.	2%
